Screening results from PubChem BioAssay.
sEH act – activators of human soluble epoxide hydrolase. P34913. purified human sEH enzymatic activity, activator screen. actives 0.04% (n = 91,000). AID 717. activation, % at 2 µM; in the data active = activation above about 37%
CYP2C19 act – increases human CYP2C19 enzyme activity; P33261; recombinant CYP2C19, luciferin-H EGE luminescence; active compounds read high; 0 = fully inhibited enzyme, 1 = untreated enzyme; activation factor at 5 µM; 96,000 tested, under 10 active; AID 1025;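 active = activation factor of at least 2 at 5 µM in the primary screen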;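 also: 0 = wells with 2.5 mM tranylcypromine and 1 = vehicle-only wells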
Target sequence (P33261 whole entry, looked up): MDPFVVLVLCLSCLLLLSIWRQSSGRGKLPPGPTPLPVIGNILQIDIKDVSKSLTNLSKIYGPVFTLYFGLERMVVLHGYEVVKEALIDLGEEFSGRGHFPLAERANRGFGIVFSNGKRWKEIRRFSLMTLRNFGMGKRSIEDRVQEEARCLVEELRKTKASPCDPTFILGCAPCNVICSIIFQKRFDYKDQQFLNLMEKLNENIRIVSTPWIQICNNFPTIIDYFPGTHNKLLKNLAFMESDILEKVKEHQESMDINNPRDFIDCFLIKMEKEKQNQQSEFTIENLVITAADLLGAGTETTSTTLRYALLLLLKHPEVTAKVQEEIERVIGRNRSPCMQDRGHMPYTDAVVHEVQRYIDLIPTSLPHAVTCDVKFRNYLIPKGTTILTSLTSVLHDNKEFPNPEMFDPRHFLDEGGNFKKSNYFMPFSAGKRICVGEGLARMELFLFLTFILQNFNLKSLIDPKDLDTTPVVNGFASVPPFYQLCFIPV
sEH inh – blocks human soluble epoxide hydrolase activity; P34913; actives 0.34% (n = 91,000); AID 707; inhibition, % at 2 µM; recombinant human sEH enzymatic activity assay; in the data active = inhibition above about 80%
CYP2C19 inh – human CYP2C19 inhibition | P33261 | CYP2C19 Supersomes, luciferin-H EGE luminescence, 30 min | actives 21% (n = 96,000) | inhibition, % at 5 µM;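 active = CYP2C19 inhibition above a set limit at 5 µM in the primary screen, cut at about 50% in these data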;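 also: plate controls were negative control wells for no effect and 2.5 mM tranylcypromine positive control for full effect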
CYP2C9 act – activators of human CYP2C9; P11712; recombinant CYP2C9, luciferin-H conversion, luminescence; active compounds read high; factor 1 = untreated enzyme, 0 = blocked; activation factor at 5 µM; actives 1.4% (n = 96,000);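 active = activation factor of 2 or more for CYP2C9 at a 5 µM dose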;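 also: 0 = sulfaphenazole-blocked wells and 1 = vehicle-only wells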
CYP2C9 inhib – human CYP2C9 inhibition. P11712. CYP2C9 Supersomes, luciferin-H conversion, luminescence. inhibition, % at 5 µM. actives 20% (n = 96,000);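 active = blocking of liver enzyme CYP2C9 beyond about 50% at 5 µM, limit read from the data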
* marks the source's active call; other numbers are inactive results; / = not tested or not shown. Hits are enriched below; roughly 27% of the tested compounds scored in any of these assays.

SMILES	sEH act	CYP2C19 act	sEH inh	CYP2C19 inh	CYP2C9 act	CYP2C9 inhib
C=CCOc1ccc(/C(CC)=N/O)cc1OC	24	0.9	-22	14	1	2
CC(=O)/C(C#N)=C1\NC(=O)C(Cc2ccc(C)c(C)c2)S1 (stereo not given)	10	1.1	-8	-5	0.1	94*
O=C(c1cc2ccccc2oc1=O)N1CCN(CCc2ccccc2)CC1	/	1.1	/	-5	1	-1
COc1ccc(S(=O)(=O)N2Cc3ccccc3CC2C(=O)Nc2ccc3c(c2)OCO3)cc1 (stereo not given)	-12	0.2	14	85*	0.4	62*
CCOC(=O)c1[nH]c2ccc(F)cc2c1NC(=O)C(C)N1CCc2cc(OC)c(OC)cc2C1 (stereo not given)	7	0.1	-5	91*	0	98*
CCC(C(=O)NC1CCCC1)N(C(=O)Cn1nnc(-c2ccc(C)cc2)n1)C1CCCC1 (stereo not given)	1	/	5	/	/	/
COCCNC(=O)NC1(C(F)(F)F)Oc2ccc(Cl)cc2O1 (stereo not given)	7	0.7	-6	25	0.9	10
Cc1nn(Cc2ccccc2)c(Cl)c1C(=O)OCc1nnc(-c2ccc(Cl)cc2)o1	/	0.6	/	40	0.4	62*
COc1cc(/C=C/C(=O)c2ccc(Cl)s2)cc(OC)c1O	-4	0.5	6	50*	0.8	23
Oc1c(C(c2ccccc2)N2CCN(Cc3ccccc3)CC2)sc2ncnn12 (stereo not given)	-1	0.2	0	78*	0.3	67*
CCC(C)C(NC(=O)C1CCC(C)CC1)C(=O)NCc1cccnc1 (stereo not given)	-5	/	7	/	/	/
CCc1nnc(NC(=O)C2CCC2)s1	/	1.1	/	-5	1	-5
CN(C)CCCNC(=O)CC(c1ccc(F)cc1)c1ccco1 (stereo not given)	/	1.1	/	-11	1.1	-12
O=C(NCc1ccncc1)c1cccc(F)c1	/	0.8	/	18	0.8	18
CCOc1ccc(-c2nnc(-c3ccncc3)o2)cc1	3	0	-5	99*	0.6	44
COc1cccc(-c2noc(Cn3nc(C)c([N+](=O)[O-])c3C)n2)c1	-7	0.4	6	56*	0.7	31
CCC1(N(C(C)=O)c2ccc(OC)cc2)C(=O)c2ccccc2C1=O	-8	0.9	9	6	1.2	-18
Cc1ccc2[nH]c3c(=O)n(Cc4ccncc4)cnc3c2c1	8	0.5	-6	50	0.4	63*
CCCOc1ccc(-c2nnc(-c3cccs3)o2)cc1	2	/	1	/	/	/
CCCN(CC(=O)Nc1c(C)cccc1CC)C(=O)SCC	8	0.4	-4	60*	0.8	22
CC(c1nc2ccccc2o1)N1C(=O)c2ccccc2C1=O (stereo not given)	7	/	-7	/	/	/
CSc1nnc(-c2sc3cc(Cl)ccc3c2Cl)n1C	6	0.5	-6	52*	0.8	24
N#Cc1cccc(-n2c(-c3ccccc3)nnc2-c2ccccc2)c1C#N	1	0.1	-2	89*	0.1	89*
O=S(=O)(NCCc1ccc2c(c1)OCCO2)c1cccs1	2	0.6	-1	43	0.6	36
Cc1nc2c(o1)CCc1ccccc1C2N1CCN(C)CC1 (stereo not given)	/	1.1	/	-7	1.2	-17
SMILES	sEH act	CYP2C19 act	sEH inh	CYP2C19 inh	CYP2C9 act	CYP2C9 inhib
CCc1ccc2[nH]c(=O)c(CN(CCCN3CCOCC3)C(=O)Nc3ccccc3)cc2c1	-7	0.4	8	56*	0.5	48
O=C(Nc1sc2c(c1C(=O)O)CCCCC2)c1ccco1	5	0.6	0	40	0.5	51*
COc1ccc(Br)cc1-c1noc(-c2ccccc2F)n1	3	1	-1	3	1	-3
Cc1cc(C)c(C#N)c(SCSCc2ccccc2)n1	-14	0	17	99*	0.3	74*
CC(C)COC(=O)C(C#N)c1nc2ccccc2nc1N1CCN(Cc2ccc3c(c2)OCO3)CC1 (stereo not given)	-22	0.5	24	49	0.2	79*
COc1ccc(-c2cc3ccccc3n2CC(O)CNC(CO)(CO)CO)cc1 (stereo not given)	-7	0.5	11	45	0.7	30
O=C(/C=C\NCC(=O)c1ccccc1)c1ccc(F)cc1	-6	0.4	8	56*	1.1	-5
COC(=O)c1[nH]c2ccccc2c1NC(=O)C(C)N1CCN(C(=O)c2ccco2)CC1 (stereo not given)	4	0.9	-4	11	0.7	25
CCc1ccc(C2NC(=S)NC3=C2C(=O)N(c2ccccc2OC)C(c2ccc(CC)cc2)N3)cc1 (stereo not given)	1	1	0	4	0.9	6
Cc1ccc(S(=O)(=O)N2CCCN(S(=O)(=O)c3ccc(C)cc3)CC2)cc1	-8	0.9	7	8	1.7	-66
Cc1cc(=O)n2nc(N3CCC(C(=O)N4CCN(Cc5ccccc5)CC4)CC3)sc2n1	-1	1	6	5	1	1
CC(C)c1ccc(N(C(=O)c2csnn2)C(C(=O)NC(C)(C)C)c2ccncc2)cc1 (stereo not given)	13	0.4	-9	60*	0.8	23
Cn1c(SCc2c(Cl)cccc2Cl)nc(C(F)(F)F)cc1=O	-9	1.1	11	-9	1	3
O=C(COC(=O)c1ccccc1Nc1cccc(C(F)(F)F)c1)NCc1ccco1	7	0.6	-7	38	0.4	58*
COc1ccccc1N1CCN(C(=O)C(Sc2ccccc2)c2ccccc2)CC1 (stereo not given)	4	0.4	-1	61*	0.4	59*
Cc1ccc(NC(=O)COc2ccc3oc4c(c3c2)CCCC4)nc1	7	0.7	-11	31	0.4	55*
Cc1cccc(C)c1NC(=O)CSc1nc(-c2ccco2)cc(C(F)(F)F)n1	-2	/	3	/	/	/
Cc1ccccc1N1C(=O)CC(N(O)c2ccccc2)C1=O (stereo not given)	4	0.3	-2	74*	1.2	-20
CC1(C)CC(C)(O)P(=O)(c2ccccc2)O1 (stereo not given)	/	1	/	0	1.3	-26
COC(=O)C(NC(=O)c1ccco1)(Nc1ccc(Br)cn1)C(F)(F)F (stereo not given)	/	0.1	/	94*	0.8	16
COc1ccc(CCn2c(-c3ccco3)nc3ccccc3c2=O)cc1OC	-5	0	5	95*	0.5	48
COc1ccc(C)cc1S(=O)(=O)N(C)CC(=O)Nc1ccc2c(c1)OCCO2	1	0.6	0	39	0.2	83*
COc1ccccc1CNC(=O)CC(NS(=O)(=O)c1ccc(C)cc1)c1ccco1 (stereo not given)	-13	0.6	11	44	1.6	-58
Cc1ccc(SCc2c(C#N)c3ccccc3n2C)cc1	8	/	-6	/	/	/
CC(C)CCn1c(SCC(N)=O)nc2c1c(=O)n(C)c(=O)n2C	-5	1.1	7	-14	1	-2
